High-throughput results: PubChem BioAssay, National Center for Advancing Translational Sciences (NCATS)
HT1080NT lethal: kills 2HG-producing HT-1080-NT fibrosarcoma cells | 360,000 tested, 1.6% active | AID 686970 | Potency, µM (series often up to 46.1 µM), hits mostly cytotoxic | HT-1080-NT fibrosarcoma viability, CellTiter-Glo ATP luminescence, 48 h;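 further: NT is the 2HG producing partner of a matched IDH1 knockdown line; nearly all actives have a fitted effect of over 55% in size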
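HT-1080-NT; 750 cells/well; 5% FBS RPMI; 48 h compound, 37 degrees C; CellTiter-Glo luminescence; curve fitting and curve-class assignment.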
TDP1 cell CPT: DT40-hTDP1 cell growth loss with CPT; chicken DT40 Tdp1-/-;hTDP1 cells + 20 nM CPT, ATP luminescence, 48 h; Potency, µM (top dose mostly 46.2 µM), usual class: inhibitors; 420,000 tested, 12% active; further: nearly all actives have a fitted effect of over 55% in size
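Chicken DT40 Tdp1-/- cells complemented with human TDP1, 400 cells/well, exposed to compounds plus 20 nM camptothecin for at least 48 h at 37 C; viability read as ATP content by CellTiter-Glo luminescence.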
IL-1B inflam inh: inhibitors of inflammasome signaling (IL-1 beta secretion). THP-1 LPS/ATP IL-1B secretion, AlphaLISA, 16 h; stronger effect = lower value. activity change, % at 57.5 µM. 360,000 tested, 4.7% active. AID 743279; in the data active means activity change below about -50%; inconclusive means mostly about -30% to -49%
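THP-1 cells pretreated 1 hr with compounds (up to 57.5 uM final), then stimulated with LPS (250 ng/mL final) plus ATP (1.25 mM final); secreted IL-1B measured by AlphaLISA after 16 hr, decreased signal indicating inhibition.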
uPA generation: blocks generation of uPA at the cell surface; cell surface uPA generation assay, qHTS; Potency, µM (doses to about 38.3 µM), hits mostly inhibitors; 330,000 tested, 0.31% active; AID 540303; active means well fitted inhibition curve with a large enough effect; inconclusive means small, poorly fitted or top-dose-only effect; inactive means no such curve, though single readings can be large or run the other way; tested in mouse RAW 264.7 cells; further: nearly all actives have a fitted effect of over 55% in size
HT1080 IDH1KD tx: toxicity to HT-1080 IDH1 knockdown cells (counter line); HT-1080 IDH1 knockdown viability, ATP luminescence, 48 h; Potency, µM (highest dose often 46.1 µM), most hits filed as cytotoxic; 360,000 tested, 2% active; AID 686971
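Luminescent ATP read-out (CellTiter-Glo, 10 min at room temperature) after 48 h compound exposure at 37 °C gave viability of IDH1-knockdown HT-1080 cells. Activity was normalised to DMSO and cell-free wells, then fitted as concentration-response curves.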
TDP1 cell noCPT: qHTS for Inhibitors of human tyrosyl-DNA phosphodiesterase 1 (TDP1): qHTS in cells in absence of CPT; DT40 Tdp1-/- hTDP1 cells, no CPT, ATP luminescence, 48 h; Potency, µM (highest dose often 46.2 µM), most hits filed as inhibitors; 420,000 tested, 15% active; further: nearly all actives have a fitted effect of over 55% in size
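Seeded 400 DT40-hTDP1 cells/well (vehicle DMSO, no 20 nM CPT); pinned compounds; ≥48 hr at 37 °C; CellTiter-Glo luminescence as viability measure.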
A number is an active result; – = inactive; ? = inconclusive; · = not tested or not shown; [ ] = remark or other dose. Only some compounds are listed: those with a hit (about 19% of all), similar ones and a draw of the others. Unless noted, the call rests on the fitted dose curve; in most records, active means well fitted curve in the direction sought with a large enough effect; inconclusive means small, poorly fitted or top-dose-only effect, or another doubt; inactive means no such curve, though single readings can be large; an effect the other way counts as inactive or inconclusive.

SMILES	HT1080NT lethal	TDP1 cell CPT	IL-1B inflam inh	uPA generation	HT1080 IDH1KD tx	TDP1 cell noCPT
Cc1cccc(Nc2nc(-c3ccccn3)cs2)n1	0.32µM	5.2µM	–	·	0.35µM	6.5µM
CCOc1[nH]n(-c2ccccc2)c(=O)c1C=Nc1ccc(Cl)cc1	–	?	–	–	–	14.6µM
COc1ccc(OC)c(-c2cc(C(=O)Nc3ccc(C)c(C)c3)no2)c1	·	?	·	·	·	18µM
Cc1ccc(CN(Cc2ccco2)C(=O)c2ccccc2Br)o1	·	12µM	·	·	·	15µM
CN(C)CCn1c2ccccc2c2nc3ccc([N+](=O)[O-])cc3cc21	–	2.1µM	·	–	?	2.9µM
O=C1NC(=O)C(Cc2ccccc2)(C2CCN(Cc3cccn3-c3cccnc3)CC2)N1 (stereo not given)	·	–	·	·	·	–
Nc1nc2c(s1)CCCCCCCCCC2	–	–	–	–	–	?
O=C1C(NS(=O)(=O)c2ccc(Br)cc2)=C(N2CCCCC2)C(=O)c2ccccc21	?	?	–	–	–	18.4µM
CCc1nccn1-c1cc(C(C)(C)C)nc2c(-c3ccc(Cl)cc3)cnn12	–	?	–	–	–	18µM
O=C(CSc1oc(-c2ccccc2)nc1S(=O)(=O)c1ccc(Cl)cc1)NC1CCCCC1	·	–	·	·	·	–
COc1ccc(-c2nnc(SCC(=O)O)n2Cc2ccccc2)cc1	–	–	–	–	–	–
COc1ccc(C2Nc3ccccc3C(=O)N2Cc2ccccc2)cc1COc1ccc([N+](=O)[O-])c(C)c1 (stereo not given)	·	–	·	·	·	–
CCN(Cc1ccccc1)Cc1c(O)ccc2c(=O)c(-c3ccccc3Cl)c(C(F)(F)F)oc12	·	18µM	·	·	·	?
COc1ccc(Cl)cc1C(=O)N(Cc1nc(-c2cccc(C)c2)no1)C(C)C	–	6.51µM	–	?	–	6.51µM
COc1ccc(-c2c3c(cc(C)[n+]2[O-])oc2ccc(OC)cc23)cc1	–	26µM	?	–	–	?
COc1ccc(OC)c(-c2csc(N(CC3CCCO3)C(=O)C3CCCCC3)n2)c1 (stereo not given)	–	20.6µM	–	–	–	18.4µM
Cc1cc2oc(=O)cc(Cn3ncc(Cl)c(Cl)c3=O)c2cc1Cl	?	3.26µM	-100.9	–	3.26µM	3.26µM
COc1cccc(NC(=O)c2csc3c2CCCCC3)c1	·	21µM	·	·	·	16µM
CC(C)Oc1ccc(CNC(=O)c2cccc(NC(=O)c3nsc4ccccc34)c2)cc1	·	4.6µM	·	·	·	9.2µM
CCc1cccc(C)c1NS(=O)(=O)c1ccc(-n2cccn2)cc1	·	16.4µM	·	·	·	25.9µM
CCNC(=O)C1(C)CCCN(C(=O)/C=C/c2ccccc2)C1 (stereo not given)	?	–	–	·	–	–
CC(C)(C)C1CCN2CCC[C@](c3ccccc3)(C1)C2OCCCO (stereo not given in full)	–	?	–	·	–	?
O=C(NCc1ccccc1)c1c[nH]c2ccccc2c1=O	–	–	–	–	–	?
COc1ccc(-c2cc(-c3ccc(OC)cc3)[nH]n2)cc1	–	?	–	–	?	?
O=C(O)c1ccc(CN2C(=O)c3ccccc3S2(=O)=O)cc1	–	–	–	–	–	–
SMILES	HT1080NT lethal	TDP1 cell CPT	IL-1B inflam inh	uPA generation	HT1080 IDH1KD tx	TDP1 cell noCPT
Cc1cccc(OCC(O)Cn2c(=N)n(CCN3CCCCC3)c3ccccc32)c1 (stereo not given)	10µM	11.6µM	-51.0	·	11.2µM	13µM
O=C1ON=C(c2ccccc2)/C1=C/c1ccc(O)cc1	–	23.1µM	-98.5	?	–	?
CN(Cc1ccccc1)C(=O)c1ccc(NC(=O)Cc2cccc(NC(=O)C3CCCN(C(=O)CCc4ccccc4)C3)c2)cc1 (stereo not given)	–	?	–	–	–	?
CC1CCN(CC(=O)N2c3ccccc3CC2C)CC1 (stereo not given)	–	–	–	–	–	–
CC1CC(C)CN(S(=O)(=O)c2ccc(C(=O)N3CCN(c4ccccc4)CC3)cc2)C1 (stereo not given)	–	?	-65.7	–	?	?
Cc1cccc(COC[C@H](Cc2ccccc2)N2CCN(C(=O)c3ccc(Cl)c(Cl)c3)CCC2=O)c1	?	?	-65	·	16µM	?
COc1ccc(-c2noc(CN(C)C(=O)c3ccoc3C)n2)cc1	–	?	–	–	–	16.4µM
CCN(CC)c1ccc(S(=O)(=O)N2CCOCC2)cc1NC(=O)c1cc(=O)c2ccccc2o1	–	8.2µM	–	–	–	7.3µM
C[C@@H](CSc1ccc(Br)cc1)CN1CC[C@H](C(C)(C)C)CCC1=O	–	?	–	–	–	?
CN(Cc1ccccc1)C(=O)[C@@H]1CCCN1	–	–	–	·	–	–
CC1=C(C(=O)OC2CCCCC2)C(c2ccc(O)cc2)NC(=O)N1 (stereo not given)	–	–	–	?	–	–
CCC(=O)Nc1cc(=O)[nH]c2nc(-c3ccc(Cl)cc3)nn12	–	?	–	–	–	18.4µM
Cc1ccccc1CSCC(=O)c1c(N)n(CC(C)C)c(=O)n(C)c1=O	–	?	–	–	–[9.24 µM]	23.1µM
Cc1cc(OCC(=O)C(C)(C)C)c2c(-c3ccccc3)cc(=O)oc2c1	–	?	–	–	–	–
Cc1cccc(Cn2c(-c3cccc(Br)c3)nc3ccccc32)c1	·	18µM	·	·	·	16µM
CN(C(=O)c1cccc(NC(=O)Cc2ccc(NC(=O)C3CCN(C(=O)c4ccccc4)CC3)cc2)c1)C1CCCC1	–	?	–	–	–	?
COc1ccc(-c2cc(C(=O)NCCc3ccccc3)c3c(-c4ccccc4)[nH]nc3n2)cc1OC	·	16µM	·	·	·	?
CN(C)c1ccc2nc3ccc(=[N+](C)C)cc-3sc2c1	7.31µM	1.16µM	?	?	20.6µM	0.0073µM
O=C1C2C3C=CC(CC3)C2C(=O)N1c1ccc(Br)cc1[N+](=O)[O-] (stereo not given)	–	–	–	–	–	–
O=C(CCCn1c(=O)c2cccn2c2cccnc21)NCCc1ccc(Cl)cc1	–	21µM	–	–	–	23µM
O=S(=O)(NCCOCC(F)(F)C(F)F)c1ccc2oc3ccccc3c2c1	–	25.9µM	–	–	–	13µM
Cc1sc2nc(C3CC3)nc(SCC(=O)N3c4ccccc4CC3C)c2c1C (stereo not given)	?	16.4µM	–	·	?	20.6µM
CN(CC(=O)Nc1ccccc1Br)C(=O)c1cccc(S(=O)(=O)N2CCc3ccccc32)c1	–	?	–	–	–	?
